Growth inhibition data for 14 compounds are collected here from PubChem BioAssay (NCI).

The experiment in a line: NCI Yeast Anticancer Drug Screen. Data for the cln2 rad14 strain (AID 165).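 Further: 0% = growth equal to vehicle treated cultures.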 The conditions noted are these: S. cerevisiae cln2 rad14 strain, stronger effect = higher value. As for the experimental part:
Growth inhibition of yeast strains with defined genetic alterations is measured as a screen for potential anti-cancer activity. Selected strains with alterations in DNA damage repair or cell cycle control were exposed to compounds and growth inhibition was measured relative to vehicle treated controls. The strain used in this assay is cln2 rad14

Setting [1] is: at 5.0 µM (retest, dose inferred, filed as 0.5).
Setting [2] is: at 50.0 µM (retest, dose inferred, filed as 5.0).

“And” between values parts separate entries of the source, which are not always exact repeats. Equal values may be shown once. This is part of a sample that, as a whole, favours compounds with a hit. Of some 79,000 tested, about 15% had one in any assay. The source holds several records for some structures; these can differ, active in one and inactive in another. The source made the active and inactive calls. No stated cut-off is given here; in the data, active means growth inhibition above about 70%; inactive means the rest.

Turning to `O=[N+]([O-])c1cccc2nc3ccccc3c(NCCCn3ccnc3[N+](=O)[O-])c12`, the growth inhibition by setting is: under setting [1], 52% (inactive); under setting [2], 97% (active); (at 50.0 µM) 87.4% (active).
As for `Cc1cc(C(C)(C)CC(C)(C)C)ccc1O`, the growth inhibition under setting [1] is 55% (inactive), the growth inhibition under setting [2] was 98% (active) and the growth inhibition (at 50.0 µM) is 92.8% (active).
For the compound `COc1ccc(/C=C/C(=O)c2ccccc2)cc1OC`, the growth inhibition by setting is: under setting [1], 30% (inactive); under setting [2], 34% (inactive); (at 50.0 µM) -16.2% (inactive) and 58.3% (inactive).
Take `C=C(C(=C)n1nnc(C(=O)OC)c1C(=O)OC)n1nnc(C(=O)OC)c1C(=O)OC`: the growth inhibition was -3% (inactive) under setting [1], -2% (inactive) under setting [2] and 53.2% (inactive) (at 50.0 µM).
Consider `CCCCCCCCCCCC1=NCCO1`, for which the growth inhibition is, setting by setting: under setting [1], -18% (inactive); under setting [2], 36% (inactive); (at 50.0 µM) 21% (inactive).
With `O=c1nc2n(Cc3ccccc3)c3ccccc3nc-2c(=O)[nH]1`, the growth inhibition runs as follows: under setting [1], 6% (inactive); under setting [2], 22% (inactive); (at 50.0 µM) 28.2% (inactive).
For `C=C1CC(CCCl)(c2ccccc2)OC1=O` (configuration not stated), the growth inhibition was 18% (inactive) under setting [1], 93% (active) under setting [2] and 90.9% (active) (at 50.0 µM).
With `O=c1ssc(=Nc2ccccc2)n1-c1ccccc1`, the growth inhibition runs as follows: under setting [1], -11% (inactive) and -1% (inactive); under setting [2], 86% (active) and 64% (inactive); (at 50.0 µM) 99.5% (active) and 66.2% (inactive).
For the compound `CCCCCOC(=S)SC(=O)OCC`, the growth inhibition is, setting by setting: under setting [1], 9% (inactive); under setting [2], 53% (inactive); (at 50.0 µM) 64.8% (inactive).
Consider `CCc1cc(O)c(Cl)c(C)c1Cl`, for which the growth inhibition under setting [1] was 46% (inactive), the growth inhibition under setting [2] is 70% (active) and the growth inhibition (at 50.0 µM) is 35% (inactive).
Regarding `CCc1ccc2c(c1)N(CC(C)CN(C)C)c1ccccc1S2` (configuration not stated), the growth inhibition by setting is: under setting [1], -24% (inactive); under setting [2], 21% (inactive); (at 50.0 µM) 65% (inactive).
Regarding `COc1ccc(C(=O)Oc2ccccc2Br)cc1`, the growth inhibition was 0% (inactive) under setting [1], 16% (inactive) under setting [2] and -16.3% (inactive) (at 50.0 µM).
In the case of `CCC(=O)c1cc(C(=O)C(=S)SC)cc(C(=O)C(=S)SC)c1`, the growth inhibition was -3% (inactive) under setting [1], 37% (inactive) under setting [2] and 88.7% (active) (at 50.0 µM).
Take `Cc1ccc(N=Nc2ccc(O)c(=O)cc2)cc1`: the growth inhibition was 13% (inactive) under setting [1]; 95% (active) under setting [2]; -1.5% (inactive) and 90.4% (active) (at 50.0 µM).
